Inhibition data for 1 compound are collected here from ChEMBL document CHEMBL1961873, “Compounds: GSK PKIS; Assays: Nanosyn kinase panel” (2012).

Assay [1] has as its target Sphingosine kinase 1 (Homo sapiens) (UniProt Q9NYA1). Conditions: at 1 µM.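 Further: mean SPHK1 inhibition value reported from the GSK PKIS kinase panel screen.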
The target of assay [2] is T1, Sphingosine kinase 2 (Homo sapiens) (UniProt Q9NRA0).
T1 sequence (whole entry): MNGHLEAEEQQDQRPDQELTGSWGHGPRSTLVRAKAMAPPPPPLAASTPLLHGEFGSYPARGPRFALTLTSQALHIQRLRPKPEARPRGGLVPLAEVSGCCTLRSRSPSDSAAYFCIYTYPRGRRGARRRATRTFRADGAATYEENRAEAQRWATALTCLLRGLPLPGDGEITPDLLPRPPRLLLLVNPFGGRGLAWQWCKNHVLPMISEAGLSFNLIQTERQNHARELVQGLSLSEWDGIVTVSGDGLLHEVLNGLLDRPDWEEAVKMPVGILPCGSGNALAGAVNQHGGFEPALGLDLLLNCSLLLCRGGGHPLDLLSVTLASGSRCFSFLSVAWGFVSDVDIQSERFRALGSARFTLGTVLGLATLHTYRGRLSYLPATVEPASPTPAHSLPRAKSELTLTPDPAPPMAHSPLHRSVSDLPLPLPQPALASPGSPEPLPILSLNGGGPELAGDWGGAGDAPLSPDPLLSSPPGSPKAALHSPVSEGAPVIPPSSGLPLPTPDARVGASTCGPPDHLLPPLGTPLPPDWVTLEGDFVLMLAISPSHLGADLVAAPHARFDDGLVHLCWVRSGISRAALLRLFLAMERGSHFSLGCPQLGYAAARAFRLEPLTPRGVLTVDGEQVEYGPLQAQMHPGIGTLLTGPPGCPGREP
The note with it: at 0.1 µM.

Assay [3] concerns the target T1, Sphingosine kinase 2 (Homo sapiens). The note with it: at 1 µM.
The target of assay [4] is Casein kinase II subunit alpha (Homo sapiens) (UniProt P68400). Conditions: at 0.1 µM.
Sequence of Casein kinase II subunit alpha (Homo sapiens) (P68400 whole entry, looked up): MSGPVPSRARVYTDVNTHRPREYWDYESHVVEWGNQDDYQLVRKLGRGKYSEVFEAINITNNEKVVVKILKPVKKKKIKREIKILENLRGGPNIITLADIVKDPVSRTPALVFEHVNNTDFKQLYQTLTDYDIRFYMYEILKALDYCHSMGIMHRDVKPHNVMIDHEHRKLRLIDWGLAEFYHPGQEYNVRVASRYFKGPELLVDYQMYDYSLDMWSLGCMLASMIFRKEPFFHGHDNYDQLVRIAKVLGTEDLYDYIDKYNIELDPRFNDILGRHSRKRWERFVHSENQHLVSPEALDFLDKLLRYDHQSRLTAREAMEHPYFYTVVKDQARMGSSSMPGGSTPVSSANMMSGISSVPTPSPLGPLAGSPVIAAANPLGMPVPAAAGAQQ
For assay [5] the target is unchanged. The note with it: at 1 µM.
Assay [6] concerns the target T2, Inhibitor of nuclear factor kappa-B kinase subunit alpha (Homo sapiens) (UniProt O15111).
T2 sequence (whole entry): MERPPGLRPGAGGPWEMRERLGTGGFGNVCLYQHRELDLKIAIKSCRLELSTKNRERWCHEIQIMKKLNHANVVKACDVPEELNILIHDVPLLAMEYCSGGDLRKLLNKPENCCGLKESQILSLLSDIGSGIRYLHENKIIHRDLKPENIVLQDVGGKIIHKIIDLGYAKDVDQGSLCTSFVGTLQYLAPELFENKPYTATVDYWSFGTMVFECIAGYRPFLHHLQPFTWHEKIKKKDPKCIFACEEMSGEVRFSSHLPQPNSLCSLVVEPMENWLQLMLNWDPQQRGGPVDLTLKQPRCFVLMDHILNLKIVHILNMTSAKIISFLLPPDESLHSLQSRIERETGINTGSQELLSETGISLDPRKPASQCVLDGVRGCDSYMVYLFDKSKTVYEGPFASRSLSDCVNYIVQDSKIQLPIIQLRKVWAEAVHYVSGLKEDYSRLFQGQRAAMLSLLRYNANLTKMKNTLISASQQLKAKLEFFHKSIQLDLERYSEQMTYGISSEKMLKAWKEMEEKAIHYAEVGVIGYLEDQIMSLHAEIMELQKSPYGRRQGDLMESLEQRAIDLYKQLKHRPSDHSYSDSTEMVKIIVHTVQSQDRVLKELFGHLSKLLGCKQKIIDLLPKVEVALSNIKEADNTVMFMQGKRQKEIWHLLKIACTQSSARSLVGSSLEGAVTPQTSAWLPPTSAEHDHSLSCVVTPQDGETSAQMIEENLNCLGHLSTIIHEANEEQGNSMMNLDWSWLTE
The note with it: at 0.1 µM.

In assay [7] the target is T2, Inhibitor of nuclear factor kappa-B kinase subunit alpha (Homo sapiens). Conditions: at 1 µM.
Assay [8] addresses T3, Inhibitor of nuclear factor kappa-B kinase subunit beta (Homo sapiens) (UniProt O14920).
T3 sequence (whole entry): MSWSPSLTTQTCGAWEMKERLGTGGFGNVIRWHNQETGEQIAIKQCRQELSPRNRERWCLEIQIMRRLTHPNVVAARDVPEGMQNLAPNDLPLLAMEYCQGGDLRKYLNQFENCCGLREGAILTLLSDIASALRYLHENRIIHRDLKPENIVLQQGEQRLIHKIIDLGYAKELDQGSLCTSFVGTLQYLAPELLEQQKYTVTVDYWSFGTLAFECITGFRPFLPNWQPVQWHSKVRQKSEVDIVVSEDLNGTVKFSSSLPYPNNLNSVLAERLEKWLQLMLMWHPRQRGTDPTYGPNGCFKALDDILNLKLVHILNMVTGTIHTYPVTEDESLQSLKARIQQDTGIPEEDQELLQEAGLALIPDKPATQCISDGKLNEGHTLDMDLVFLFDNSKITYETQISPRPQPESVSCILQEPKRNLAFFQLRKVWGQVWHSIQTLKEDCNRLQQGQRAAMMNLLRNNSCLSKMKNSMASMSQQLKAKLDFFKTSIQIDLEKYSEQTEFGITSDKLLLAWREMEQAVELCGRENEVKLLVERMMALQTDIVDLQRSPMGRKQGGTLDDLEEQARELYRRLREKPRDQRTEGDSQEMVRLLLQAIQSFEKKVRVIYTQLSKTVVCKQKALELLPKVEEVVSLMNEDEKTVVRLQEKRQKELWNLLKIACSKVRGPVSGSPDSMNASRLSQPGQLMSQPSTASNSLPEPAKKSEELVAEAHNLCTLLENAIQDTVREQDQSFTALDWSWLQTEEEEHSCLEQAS
Conditions: at 0.1 µM.

Assay [9] concerns the target T3, Inhibitor of nuclear factor kappa-B kinase subunit beta (Homo sapiens). Conditions: at 1 µM.
The target of assay [10] is T4, Inhibitor of nuclear factor kappa-B kinase subunit epsilon (Homo sapiens) (UniProt Q14164).
T4 sequence (whole entry): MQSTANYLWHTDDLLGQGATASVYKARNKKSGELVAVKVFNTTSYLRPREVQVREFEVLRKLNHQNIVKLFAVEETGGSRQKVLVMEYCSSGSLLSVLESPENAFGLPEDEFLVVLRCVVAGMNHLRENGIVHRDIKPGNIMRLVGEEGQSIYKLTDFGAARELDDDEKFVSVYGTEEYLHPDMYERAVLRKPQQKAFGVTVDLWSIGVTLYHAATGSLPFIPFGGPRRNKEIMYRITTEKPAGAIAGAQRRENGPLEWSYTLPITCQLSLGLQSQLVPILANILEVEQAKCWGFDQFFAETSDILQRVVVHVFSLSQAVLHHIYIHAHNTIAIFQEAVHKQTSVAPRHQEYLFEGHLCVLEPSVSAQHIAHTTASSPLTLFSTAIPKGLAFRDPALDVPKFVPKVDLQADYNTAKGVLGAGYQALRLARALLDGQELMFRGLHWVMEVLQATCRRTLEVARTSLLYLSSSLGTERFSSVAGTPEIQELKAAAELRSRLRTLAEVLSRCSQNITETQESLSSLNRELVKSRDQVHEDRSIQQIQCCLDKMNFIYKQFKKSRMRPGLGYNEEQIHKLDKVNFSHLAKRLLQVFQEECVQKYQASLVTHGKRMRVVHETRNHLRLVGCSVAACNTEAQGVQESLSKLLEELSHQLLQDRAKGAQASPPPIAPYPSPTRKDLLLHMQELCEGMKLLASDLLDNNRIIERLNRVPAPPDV
The note with it: at 0.1 µM.

Assay [11] has as its target T4, Inhibitor of nuclear factor kappa-B kinase subunit epsilon (Homo sapiens). The note with it: at 1 µM.
For assay [12], the target named is T5, Serine/threonine-protein kinase Nek1 (Homo sapiens) (UniProt Q96PY6).
T5 sequence (whole entry): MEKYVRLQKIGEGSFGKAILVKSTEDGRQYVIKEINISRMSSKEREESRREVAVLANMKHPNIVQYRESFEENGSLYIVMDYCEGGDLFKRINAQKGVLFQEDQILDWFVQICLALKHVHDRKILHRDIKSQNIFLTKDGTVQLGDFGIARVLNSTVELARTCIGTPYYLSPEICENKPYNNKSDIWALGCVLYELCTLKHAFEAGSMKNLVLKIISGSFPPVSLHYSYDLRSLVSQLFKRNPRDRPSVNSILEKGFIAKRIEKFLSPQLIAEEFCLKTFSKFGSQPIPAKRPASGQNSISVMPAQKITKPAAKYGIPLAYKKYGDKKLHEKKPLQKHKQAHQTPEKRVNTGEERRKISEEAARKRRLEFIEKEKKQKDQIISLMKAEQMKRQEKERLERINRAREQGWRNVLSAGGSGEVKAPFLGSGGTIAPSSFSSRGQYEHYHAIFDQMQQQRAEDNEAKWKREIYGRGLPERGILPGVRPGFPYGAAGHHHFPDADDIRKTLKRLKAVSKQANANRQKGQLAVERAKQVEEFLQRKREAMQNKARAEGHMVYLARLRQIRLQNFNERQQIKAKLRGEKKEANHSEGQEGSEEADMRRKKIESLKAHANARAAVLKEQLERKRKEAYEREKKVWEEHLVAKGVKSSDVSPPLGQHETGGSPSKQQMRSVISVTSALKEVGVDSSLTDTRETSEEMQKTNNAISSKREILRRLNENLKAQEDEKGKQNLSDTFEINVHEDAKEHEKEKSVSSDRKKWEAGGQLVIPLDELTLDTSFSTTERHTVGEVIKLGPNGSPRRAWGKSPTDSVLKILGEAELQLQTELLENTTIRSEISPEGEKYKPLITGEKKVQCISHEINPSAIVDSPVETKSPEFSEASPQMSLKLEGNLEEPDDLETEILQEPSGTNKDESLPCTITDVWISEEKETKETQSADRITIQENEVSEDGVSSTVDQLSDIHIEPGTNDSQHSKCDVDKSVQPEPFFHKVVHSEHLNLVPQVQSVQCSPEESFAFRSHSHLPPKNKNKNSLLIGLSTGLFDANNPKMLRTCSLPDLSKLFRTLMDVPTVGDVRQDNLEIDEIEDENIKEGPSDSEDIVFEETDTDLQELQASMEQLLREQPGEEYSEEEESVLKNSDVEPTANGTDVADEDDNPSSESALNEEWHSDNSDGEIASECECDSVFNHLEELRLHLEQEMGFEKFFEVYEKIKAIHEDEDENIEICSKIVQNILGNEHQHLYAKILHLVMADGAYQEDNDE
The note with it: at 0.1 µM.

Assay [13] has as its target T5, Serine/threonine-protein kinase Nek1 (Homo sapiens). Conditions: at 1 µM.
Assay [14] deals with T6, Serine/threonine-protein kinase Nek2 (Homo sapiens) (UniProt P51955).
T6 sequence (whole entry): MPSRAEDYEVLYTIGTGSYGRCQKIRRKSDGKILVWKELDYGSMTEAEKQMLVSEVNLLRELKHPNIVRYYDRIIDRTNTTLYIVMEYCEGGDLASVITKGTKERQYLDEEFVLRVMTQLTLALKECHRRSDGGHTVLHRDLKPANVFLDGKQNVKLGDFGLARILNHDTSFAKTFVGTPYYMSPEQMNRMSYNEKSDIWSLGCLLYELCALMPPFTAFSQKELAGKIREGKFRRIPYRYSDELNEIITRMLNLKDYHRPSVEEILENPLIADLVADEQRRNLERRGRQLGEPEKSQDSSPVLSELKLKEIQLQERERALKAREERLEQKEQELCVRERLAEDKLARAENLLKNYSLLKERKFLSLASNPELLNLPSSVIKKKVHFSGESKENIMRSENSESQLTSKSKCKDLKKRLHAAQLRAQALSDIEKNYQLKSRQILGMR
The note with it: at 0.1 µM.

Assay [15] has as its target T6, Serine/threonine-protein kinase Nek2 (Homo sapiens). The note with it: at 1 µM.
For assay [16], the target named is Serine/threonine-protein kinase Nek6 (Homo sapiens) (UniProt Q9HC98). Conditions: at 0.1 µM.
Sequence of Serine/threonine-protein kinase Nek6 (Homo sapiens) (Q9HC98 whole entry): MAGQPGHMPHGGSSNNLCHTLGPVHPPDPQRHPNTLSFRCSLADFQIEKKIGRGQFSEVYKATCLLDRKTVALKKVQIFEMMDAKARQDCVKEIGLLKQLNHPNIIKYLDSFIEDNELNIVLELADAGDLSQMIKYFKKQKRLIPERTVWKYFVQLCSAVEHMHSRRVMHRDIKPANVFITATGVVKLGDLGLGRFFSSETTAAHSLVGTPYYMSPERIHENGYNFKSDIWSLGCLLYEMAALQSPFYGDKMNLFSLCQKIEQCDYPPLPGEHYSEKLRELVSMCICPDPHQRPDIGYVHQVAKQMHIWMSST
For assay [17] the target is unchanged. Conditions: at 1 µM.
Assay [18] concerns the target Serine/threonine-protein kinase Nek7 (Homo sapiens) (UniProt Q8TDX7). The note with it: at 0.1 µM.
The target is the same in assay [19]. Conditions: at 1 µM.
Assay [20] deals with T7, Serine/threonine-protein kinase Nek9 (Homo sapiens) (UniProt Q8TD19).
T7 sequence (whole entry): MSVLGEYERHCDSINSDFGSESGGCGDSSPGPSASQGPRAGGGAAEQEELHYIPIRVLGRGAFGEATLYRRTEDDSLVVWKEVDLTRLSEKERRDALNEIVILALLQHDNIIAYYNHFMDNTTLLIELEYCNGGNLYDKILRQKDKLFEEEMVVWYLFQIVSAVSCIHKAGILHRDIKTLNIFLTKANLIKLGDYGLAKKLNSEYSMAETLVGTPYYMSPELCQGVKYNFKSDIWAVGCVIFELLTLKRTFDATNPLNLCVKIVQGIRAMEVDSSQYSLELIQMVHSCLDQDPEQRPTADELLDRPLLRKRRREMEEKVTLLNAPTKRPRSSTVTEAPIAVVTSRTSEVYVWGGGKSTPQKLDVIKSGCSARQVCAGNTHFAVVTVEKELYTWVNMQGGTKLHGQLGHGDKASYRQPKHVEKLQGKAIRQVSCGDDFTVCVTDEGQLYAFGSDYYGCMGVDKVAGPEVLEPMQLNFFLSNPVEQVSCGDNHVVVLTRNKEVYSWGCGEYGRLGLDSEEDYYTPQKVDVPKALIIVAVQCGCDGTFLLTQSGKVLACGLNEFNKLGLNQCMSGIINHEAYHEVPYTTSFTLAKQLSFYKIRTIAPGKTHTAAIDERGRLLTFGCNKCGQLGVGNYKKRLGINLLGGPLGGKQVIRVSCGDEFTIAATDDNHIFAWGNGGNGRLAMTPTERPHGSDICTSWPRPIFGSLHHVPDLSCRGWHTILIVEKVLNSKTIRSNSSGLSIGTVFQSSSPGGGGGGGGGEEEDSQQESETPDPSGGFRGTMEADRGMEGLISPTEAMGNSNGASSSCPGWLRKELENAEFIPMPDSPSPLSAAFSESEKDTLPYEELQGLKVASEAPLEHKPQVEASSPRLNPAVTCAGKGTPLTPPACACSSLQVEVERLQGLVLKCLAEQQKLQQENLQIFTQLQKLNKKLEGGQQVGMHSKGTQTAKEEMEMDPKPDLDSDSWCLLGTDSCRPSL
The note with it: at 0.1 µM.

Sequence of Serine/threonine-protein kinase Nek7 (Homo sapiens) (Q8TDX7 whole entry, looked up): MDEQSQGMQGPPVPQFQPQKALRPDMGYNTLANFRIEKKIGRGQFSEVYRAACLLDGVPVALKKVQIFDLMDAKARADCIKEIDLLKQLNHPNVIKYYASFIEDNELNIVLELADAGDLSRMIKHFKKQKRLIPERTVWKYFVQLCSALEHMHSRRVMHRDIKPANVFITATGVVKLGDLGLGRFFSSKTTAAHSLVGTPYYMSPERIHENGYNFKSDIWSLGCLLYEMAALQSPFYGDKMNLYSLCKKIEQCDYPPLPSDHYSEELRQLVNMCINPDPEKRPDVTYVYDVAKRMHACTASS
Sequence of Sphingosine kinase 1 (Homo sapiens) (Q9NYA1 whole entry): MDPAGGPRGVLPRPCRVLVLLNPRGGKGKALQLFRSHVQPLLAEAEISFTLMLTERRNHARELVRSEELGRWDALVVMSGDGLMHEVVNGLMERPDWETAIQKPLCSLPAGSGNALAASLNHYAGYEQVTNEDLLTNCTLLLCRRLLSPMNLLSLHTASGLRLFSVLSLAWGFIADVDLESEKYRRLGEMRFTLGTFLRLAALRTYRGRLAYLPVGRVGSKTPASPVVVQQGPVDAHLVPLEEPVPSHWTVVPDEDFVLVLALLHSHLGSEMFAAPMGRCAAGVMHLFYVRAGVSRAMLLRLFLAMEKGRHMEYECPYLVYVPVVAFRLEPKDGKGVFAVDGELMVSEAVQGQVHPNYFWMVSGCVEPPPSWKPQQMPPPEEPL

As usually defined, the inhibition is the drop in the measured response relative to a control, in per cent. `N#Cc1ccc2c(-c3ccnc(NC4CC4)n3)c(-c3ccc(F)cc3)nn2c1`: the inhibition was 0.88% in [1]; -0.39% in assay [2]; 0.05% in assay [3]; 2.7% in [4]; 1.8% in assay [5]; 3.97% in [6]. Also, the inhibition in assay [7] is -0.5%; in assay [8], 2.19%; in [9], 0.5%; in assay [10], 1.8%; in assay [11] it was 3.7%; in [12], 0.87%. Further, the inhibition in assay [13] was determined as 2.03%; in assay [14], 2.22%; in [15], 1.83%; in [16] it was 1.63%; in assay [17], 1.52%; in [18], 1.73%. Further, the values for the inhibition in [19] and in assay [20] were 2.38% and 3.27%, respectively.
